From publication PMC11062922 (Nature Chemical Biology, 2023)
Like-named read-outs stand apart in the source and are kept apart here.

Assays:
Set-up in all cases: species or system human, MV4-11 + K-562 + COLO205 + SK-N-BE2 + OVCAR-8
ABL2 = conditions: read-out: apparent Kd, compound concentrations: 100 nM and 1000 nM (sheet 'Samples'), n = 1
FYN = conditions: read-out: apparent Kd, compound concentrations: 100 nM and 1000 nM (sheet 'Samples'), n = 1
GAK = conditions: read-out: apparent Kd, compound concentrations: 100 nM and 1000 nM (sheet 'Samples'), n = 1
LCK = conditions: read-out: apparent Kd, compound concentrations: 100 nM and 1000 nM (sheet 'Samples'), n = 1
RIPK3 = conditions: read-out: apparent Kd, compound concentrations: 100 nM and 1000 nM (sheet 'Samples'), n = 1
TNK1 = conditions: read-out: apparent Kd, compound concentrations: 100 nM and 1000 nM (sheet 'Samples'), n = 1
YES1 = conditions: read-out: apparent Kd, compound concentrations: 100 nM and 1000 nM (sheet 'Samples'), n = 1
CSNK2A1;CSNK2A3 = conditions: read-out: apparent Kd, n = 1
ABL1 = conditions: read-out: apparent Kd, n = 1
BCR = conditions: read-out: apparent Kd, n = 1
HCK = conditions: read-out: apparent Kd, compound concentrations: 100 nM and 1000 nM (sheet 'Samples'), n = 1
PTK6 = conditions: read-out: apparent Kd; compound concentrations: 100 nM and 1000 nM (sheet 'Samples'), CATDS: 6.7887281457167797E-2; n = 1
RET = conditions: read-out: apparent Kd, n = 1
RIPK2 = conditions: read-out: apparent Kd; compound concentrations: 100 nM and 1000 nM (sheet 'Samples'), CATDS: 0.235092034784944; n = 1
CLK1 = conditions: read-out: apparent Kd; compound concentrations:100 nM and 1000 nM (sheet 'Samples'); n = 1
CLK4 = conditions: read-out: apparent Kd; compound concentrations:100 nM and 1000 nM (sheet 'Samples'); n = 1
CSNK2A2 = conditions: read-out: apparent Kd; compound concentrations:100 nM and 1000 nM (sheet 'Samples'); n = 1
[1] = compound concentrations:100 nM and 1000 nM (sheet 'Samples')

For `CC(=O)N1CCN(c2ccc(Nc3nccc(-c4sc(C(C)C)nc4-c4cccc(NS(=O)(=O)c5cccc(Cl)c5)c4)n3)cn2)CC1` [GSK1660437A], the potency estimated from few doses (ABL2; CATDS: 7.86907844661483E-2) was 351 nM, the potency estimated from few doses (FYN; CATDS: 4.41921751489057E-2) was 1120 nM and the potency estimated from few doses (GAK; CATDS: 7.8355019854230004E-2) was 353 nM. For the same compound, the potency estimated from few doses (LCK; CATDS: 4.6764709487854099E-2) was 973 nM, the potency estimated from few doses (RIPK3; CATDS: 3.6291204942441098E-2) was 2010 nM and the potency estimated from few doses (TNK1; CATDS: 7.10025614221442E-2) was 418 nM. For the same compound, the potency estimated from few doses (YES1; CATDS: 4.9089753875203201E-2) was 868 nM.
`O=S(=O)(CCOCc1ccc(-c2ccc3ncnc(Nc4ccc(OCc5cccc(F)c5)c(Cl)c4)c3c2)o1)c1ccccc1` [GW615311X] gave a potency estimated from few doses (CSNK2A1;CSNK2A3; compound concentrations: 100 nM and 1000 nM (sheet 'Samples'), CATDS: 2.30931474147829E-2) of 2130 nM and a potency estimated from few doses (FYN; CATDS: 3.12916843215739E-2) of 1080 nM.
With `Fc1cc(Cl)ccc1Nc1ccnc2cc(-c3ccc(CN4CCOCC4)o3)ccc12` [GW560109X] the potency estimated from few doses (ABL1; compound concentrations: 100 nM and 1000 nM (sheet 'Samples'), CATDS: 5.7871370068112001E-2) was 1200 nM, the potency estimated from few doses (ABL2; CATDS: 6.6885266429186699E-2) was 810 nM and the potency estimated from few doses (BCR; compound concentrations: 100 nM and 1000 nM (sheet 'Samples'), CATDS: 0.27388815671753503) was 66.4 nM. The potency estimated from few doses (GAK; CATDS: 5.9630252923923099E-2) was 1100 nM, the potency estimated from few doses (HCK; CATDS: 5.4118184617509203E-2) was 1480 nM and the potency estimated from few doses (PTK6) was 780 nM. The potency estimated from few doses (RET; compound concentrations: 100 nM and 1000 nM (sheet 'Samples'), CATDS: 9.1999760709611106E-2) was 400 nM, the potency estimated from few doses (RIPK2) was 82.6 nM and the potency estimated from few doses (RIPK3; CATDS: 7.3765709446288102E-2) was 641 nM.
Compound `NS(=O)(=O)CCc1cccc(Nc2nccc(-c3c(-c4cccc(NC(=O)c5c(F)cccc5F)c4)nn4ccccc34)n2)c1` [GSK336735A] has a potency estimated from few doses (ABL2; CATDS: 7.5550907623065294E-2) of 635 nM, a potency estimated from few doses (FYN; CATDS: 5.89205391615404E-2) of 1140 nM and a potency estimated from few doses (HCK; CATDS: 9.1712833747147296E-2) of 439 nM. The potency estimated from few doses (LCK; CATDS: 8.1556930046594894E-2) was 546 nM, the potency estimated from few doses (RET; compound concentrations: 100 nM and 1000 nM (sheet 'Samples'), CATDS: 0.15467463345214499) was 196 nM and the potency estimated from few doses (RIPK3; CATDS: 7.11931563666406E-2) was 719 nM. The potency estimated from few doses (TNK1; CATDS: 8.7840058842797303E-2) was 475 nM and the potency estimated from few doses (YES1; CATDS: 0.104182093569698) was 354 nM.
`COc1cc(/C=N/Nc2ncnc3[nH]ncc23)ccc1O` [GW578748X] gave a potency estimated from few doses (ABL1; [1]) of 1250 nM, a potency estimated from few doses (BCR; [1]) of 678 nM and a potency estimated from few doses (CLK1) of 1370 nM. The potency estimated from few doses (CLK4) was 401 nM, the potency estimated from few doses (CSNK2A1;CSNK2A3; [1]) was 384 nM and the potency estimated from few doses (CSNK2A2) was 376 nM. For the same compound, the potency estimated from few doses (RET; [1]) was 494 nM.
